Source: PubChem (National Center for Advancing Translational Sciences (NCATS))
TDP1 cell noCPT = qHTS for Inhibitors of human tyrosyl-DNA phosphodiesterase 1 (TDP1): qHTS in cells in absence of CPT | DT40 Tdp1-/- hTDP1 cells, no CPT, ATP luminescence, 48 h | 15% of 420,000 active | Potency, µM (series often up to 46.2 µM), inactives show at the top dose activity change, negative = growth inhibition, most hits filed as inhibitors | AID 686978, 2013; further: potency means the concentration at half of the fitted maximal effect; on the % scale 0 is the no-effect control and ±100 the full control effect; nearly all actives have a fitted effect of over 55% in size
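Growth kinetics read by CellTiter-Glo luminescence after ≥48 hr at 37 °C. Cells: DT40 Tdp1-/- stably carrying human TDP1, 400 per well, compound exposure in the absence of CPT (DMSO vehicle).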
IL-1B inflam inh = blocks inflammasome-driven IL-1 beta release; THP-1 LPS/ATP IL-1B secretion, AlphaLISA, 16 h; stronger effect = lower value; activity change, % at 57.5 µM; 4.7% of 360,000 active; in the data active means activity change below about -50%; inconclusive means mostly about -30% to -49%; further: on the % scale 0 is the no-effect control and ±100 the full control effect
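THP-1 cells pretreated 1 hr with compounds (up to 57.5 uM final), then stimulated with LPS (250 ng/mL final) plus ATP (1.25 mM final); secreted IL-1B measured by AlphaLISA after 16 hr, decreased signal indicating inhibition.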
TDP1 cell CPT = growth inhibition of DT40 Tdp1-/-;hTDP1 cells with camptothecin (screen for TDP1 inhibitors) | chicken DT40 Tdp1-/-;hTDP1 cells + 20 nM CPT, ATP luminescence, 48 h | Potency, µM (doses to about 46.2 µM), for inactives: at the top dose activity change, negative = growth inhibition, usual class: inhibitors | 12% of 420,000 active; further: potency means the concentration at half of the fitted maximal effect; on the % scale 0 is the no-effect control and ±100 the full control effect; nearly all actives have a fitted effect of over 55% in size
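Chicken DT40 Tdp1-/- cells stably complemented with human TDP1 were seeded at 400 cells/well in medium containing 20 nM camptothecin, exposed to pin-transferred compounds, and grown at 37 °C for at least 48 hr. Viability was read as ATP luminescence.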
TGFb inhibitor = blocks TGF-b signaling; AID 588855; Potency, µM (titrated, usually from 46.1 µM), for the others: top-dose activity, negative = inhibition, usual class: inhibitors; HepG2 CAGA-GFP TGF-b/SMAD3 reporter, GFP fluorescence, 18 h; TGF-beta stimulated, 500 pg/mL final; 1.2% of 410,000 active; further: potency means the concentration at half of the fitted maximal effect; on the % scale 0 is the no-effect control and ±100 the full control effect; nearly all actives have a fitted effect of over 65% in size
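Read-out: total well GFP (ex488/em500-530) summed from mean per-cell fluorescence. Cells: HEPG2 CAGA-GFP, 1% FBS DMEM, 18 h at 37 degrees C with 500 pg/mL final TGF-beta. Unstimulated wells served as the full-inhibition control; stimulated DMSO wells = 0%.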
HepG2 tox = counter-screen for TGF-b inhibitors: cytotoxicity in HepG2 cells | 0.76% of 410,000 active | HepG2 CAGA-GFP viability, ATP luminescence, 18 h | AID 588856 | Potency, µM (highest dose often 46.1 µM), for inactives: at the highest dose activity change, negative = cytotoxicity, most hits filed as cytotoxic; further: potency means the concentration at half of the fitted maximal effect
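CellTiter-Glo luminescence gave cytotoxicity after 18 hours at 37 degrees C. The cells were HepG2 CAGA-GFP in 1% FBS DMEM, stimulated with 500 pg/mL TGF-beta after compound addition. %Activity was normalised to no-cell wells (complete cell-killing) and DMSO (no toxicity), and curves were fitted and classified.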
TDP1 block = TDP1 (human) enzyme inhibition; Q9NUW8; recombinant TDP1, AlphaScreen DNA substrate cleavage; Potency, µM (doses to about 130 µM), for the others: at the top dose activity change, negative = inhibition, actives largely listed as inhibitors; 0.28% of 350,000 active; AID 485290; further: potency means the concentration at half of the fitted maximal effect; on the % scale 0 is the no-effect control and ±100 the full control effect; nearly all actives have a fitted effect of over 40% in size
Target sequence (Q9NUW8 whole entry, looked up): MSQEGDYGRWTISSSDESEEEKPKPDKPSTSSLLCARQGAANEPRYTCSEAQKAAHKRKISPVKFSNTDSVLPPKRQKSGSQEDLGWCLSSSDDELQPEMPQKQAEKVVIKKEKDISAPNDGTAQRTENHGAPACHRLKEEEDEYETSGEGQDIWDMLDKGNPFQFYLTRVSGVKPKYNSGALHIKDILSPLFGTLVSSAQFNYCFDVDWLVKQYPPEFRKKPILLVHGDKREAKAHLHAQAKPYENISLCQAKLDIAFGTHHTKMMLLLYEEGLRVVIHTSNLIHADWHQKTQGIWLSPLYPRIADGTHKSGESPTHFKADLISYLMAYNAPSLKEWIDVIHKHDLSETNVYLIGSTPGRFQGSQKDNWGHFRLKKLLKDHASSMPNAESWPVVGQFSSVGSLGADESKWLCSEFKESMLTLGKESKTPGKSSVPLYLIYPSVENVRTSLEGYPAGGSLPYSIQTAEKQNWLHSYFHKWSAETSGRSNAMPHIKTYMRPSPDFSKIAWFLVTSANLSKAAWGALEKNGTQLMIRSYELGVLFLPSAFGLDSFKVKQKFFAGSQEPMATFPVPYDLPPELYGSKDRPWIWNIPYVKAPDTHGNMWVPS
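Enzyme-compound mixtures sat 15 min at room temperature, followed by a 5 min reaction with 15 nM final substrate and 10 min with AlphaScreen beads. Recombinant human Tdp1 was used at 1 nM final.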
* marks the source's active call; other numbers are inactive results; [ ] = remark or other dose. This is a sample that favours compounds with a hit; in the whole collection about 19% have one here. Unless noted, the call rests on the fitted dose curve; in most records, active means well fitted curve in the direction sought with a large enough effect; inconclusive means small, poorly fitted or top-dose-only effect, or another doubt; inactive means no such curve, though single readings can be large; an effect the other way counts as inactive or inconclusive.

Results for CC(Oc1ccc(Br)cc1)C(=O)N(Cc1ccccc1)c1c(N)n(Cc2ccccc2)c(=O)[nH]c1=O (stereo unspecified) ?
TDP1 cell noCPT: 21µM*; IL-1B inflam inh: inconclusive; TDP1 cell CPT: 23µM*; TGFb inhibitor: -16%; HepG2 tox: -25%

How did C[C@H](NC(=O)c1nc[nH]c1C(=O)N[C@@H](Cc1ccccc1)C(=O)OCc1ccccc1)C(=O)OC(C)(C)C do in these assays?
TDP1 cell noCPT: -28%; IL-1B inflam inh: 14; TDP1 cell CPT: inconclusive; TGFb inhibitor: inconclusive; HepG2 tox: -8%

How did COc1ccc(N=C2SCC(c3ccc([N+](=O)[O-])cc3)=NN2CCO)cc1 do in these assays?
TDP1 cell noCPT: inconclusive; TDP1 cell CPT: -12%; TGFb inhibitor: inconclusive; HepG2 tox: -28%; TDP1 block: 11%

What do the screens show for `COc1ccc(OC)c(S(=O)(=O)Nc2ccc3c(c2)N(C(C)=O)CCC3)c1`?
TDP1 cell noCPT: -26%; IL-1B inflam inh: 9; TDP1 cell CPT: -18%; TGFb inhibitor: inconclusive; HepG2 tox: 0%; TDP1 block: -6%

Results for CCN1C(C(=O)c2ccccc2)=C(OC(=O)c2ccc(OC)cc2)c2ccccc2S1(=O)=O ?
TDP1 cell noCPT: 6.5µM*; TDP1 cell CPT: 4.6µM*; TGFb inhibitor: inconclusive; HepG2 tox: -36%; TDP1 block: 10%

How did COc1ccc(NC(=O)C2CCCN(S(=O)(=O)c3cccs3)C2)cc1OC (stereo unspecified) do in these assays?
TDP1 cell noCPT: inconclusive; IL-1B inflam inh: -1; TDP1 cell CPT: inconclusive; TGFb inhibitor: -2%; HepG2 tox: -2%; TDP1 block: 3%

Results for CCOC(=O)c1ccc(NC(=S)N(CCCN2CCN(CC)CC2)Cc2cccs2)cc1 ?
TDP1 cell noCPT: 18µM*; IL-1B inflam inh: -1; TDP1 cell CPT: inconclusive; TGFb inhibitor: -17%; HepG2 tox: -24%; TDP1 block: -2%

Results for COc1ccccc1CN1CC(C(=O)NC2(c3ccccc3)CC2)CCC1=O (stereo unspecified) ?
TDP1 cell noCPT: -13%; IL-1B inflam inh: -1; TDP1 cell CPT: -17%; TGFb inhibitor: -6%; HepG2 tox: -6%; TDP1 block: 2%[56.1 µM]

How did Cc1ccc(S(=O)(=O)N(CCC(=O)N2CCOCC2)c2ccccc2)cc1 do in these assays?
TDP1 cell noCPT: -11%; IL-1B inflam inh: 8; TDP1 cell CPT: -17%; TGFb inhibitor: -2%; HepG2 tox: 0%; TDP1 block: 3%

How did O=C(CN1CCCc2ccccc21)Nc1ccc(F)cc1[N+](=O)[O-] do in these assays?
TDP1 cell noCPT: -4%; IL-1B inflam inh: 17; TDP1 cell CPT: inconclusive; TGFb inhibitor: -14%; HepG2 tox: -35%; TDP1 block: 4%

What do the screens show for `CSCC[C@H](NC(=O)C1CCC(CNC(=O)[C@@H]2CCCN2C(=O)OC(C)(C)C)CC1)C(=O)O` (stereo partly specified)?
TDP1 cell noCPT: 12%; IL-1B inflam inh: -5; TDP1 cell CPT: 7%; TGFb inhibitor: -9%; HepG2 tox: -20%

How did CC(C)C(=O)NC(=S)Nc1ccc(S(=O)(=O)N(C)Cc2ccccc2)cc1 do in these assays?
TDP1 cell noCPT: 18µM*; IL-1B inflam inh: 19; TDP1 cell CPT: inconclusive; TGFb inhibitor: inconclusive; HepG2 tox: 1%; TDP1 block: 3%

What do the screens show for `O=C(c1ccc2c(c1)N(Cc1ccc(Cl)cc1)C(=O)c1ccccc1S2(=O)=O)N1CCC(Cc2ccccc2)CC1`?
TDP1 cell noCPT: 18µM*; TDP1 cell CPT: 10µM*; TGFb inhibitor: 0%; HepG2 tox: -26%; TDP1 block: 5%

Results for CNC1C(O)C(O[C@H]2C(O)[C@@H](OC3OC(CN)=CCC3N)[C@H](N)C[C@@H]2N)OC[C@]1(C)O (stereo partly specified) ?
TDP1 cell noCPT: -2%; TDP1 cell CPT: 0%; TDP1 block: 7%[56.1 µM]

Results for Cc1ccc(Cl)cc1NC(=O)CCS(=O)(=O)c1cccc2nonc12 ?
TDP1 cell noCPT: inconclusive; IL-1B inflam inh: -2; TDP1 cell CPT: 15µM*; TGFb inhibitor: -22%; HepG2 tox: -25%; TDP1 block: 3%

Results for O=C(OCc1ccccc1)N1C=CCC[C@@H]1c1c(Cl)cccc1Br ?
TDP1 cell noCPT: inconclusive; IL-1B inflam inh: 0; TDP1 cell CPT: inconclusive; TGFb inhibitor: inconclusive; HepG2 tox: -15%
